# Records with an inconclusive call do not appear. Calls of active or inactive are those of the source. The call rests on the fitted dose curve; in most records, active means well fitted cell-killing curve with a large enough effect in the repeat runs; inconclusive means weak or mixed curves, or effect the other way; inactive means flat fitted curve, though single readings scatter.
# Experiment: cAMP Responsive Elements (CRE) small molecule antagonists, cell-based qHTS assay: qHTS cell viability counter screen (AID 2060913); further: nearly all actives have a fitted effect of over 40% in size
# Conditions: CRE-bla HEK293T viability, CellTiter-Glo luminescence, 5 h; series mostly up to 92.4 µM; viability change, negative = cytotoxic: at the top concentration
# Text: U.S. Tox21 Program National Center for Advancing Translational Sciences [NCATS] Division of Preclinical Innovation [DPI] U.S. Environmental Protection Agency [EPA] National Institutes of Environmental Health Sciences [NIEHS] National Toxicology Program [NTP] U.S. Food and Drug Administration [FDA] Tox21 Assay Overview: CREB (cyclic-AMP Responsive Element Binding Protein) is a cellular transcription factor. It binds to certain DNA sequences called cAMP Responsive Elements (CRE) and regulates the transcription of the genes. […] This cell line can be used to find agonists/antagonists of the cyclic AMP signaling pathway. The activation of the report gene under culture conditions can be detected by fluorescence intensity. This cell line has been used to screen the Tox21 10K compound library to identify agonists that induce oxidative stress. The cytotoxicity of the Tox21 compound library against the CRE-bla cell line was tested in parallel by measuring the cell viability using CellTiter-Glo assay (Promega, Madison, WI) in the same wells.
# Tox21 Assay Protocol Summary: CRE-bla Hek 293T cells were suspended in assay medium (DMEM containing 10% dialyzed FBS, 0.1 mM NEAA, 1 mM sodium pyruvate and 25 mM HEPES) and dispensed at 2,000 cells/4 uL /well into 1536-well black wall/clear bottom plates using a Multidrop Combi (ThermoFisher Scientific, Waltham, MA) dispenser. After the assay plates were incubated at 37 C/5% CO2 for 18 hrs, 23 nL of compounds dissolved in DMSO, positive controls or DMSO only was transferred to the assay plate by a pintool workstation (Kalypsys, San Diego, CA), followed by addition of 1 uL of 1.25uM NKH477 (0.25 uM as final concentration) in assay medium using a Flying Reagent Dispenser (Aurora Discovery, San Diego, CA). The plates were incubated at 37 C and 5% CO2 for 3 hrs. Then 1 uL of LiveBLAzer B/G FRET substrate (Invitrogen, Carlsbad, CA) was added to each well using Bioraptr Flying Reagent Dispenser (FRD, Aurora Discovery, San Diego, CA). The plates were incubated at room temperature for 2 h, then fluorescence intensities were measured using an Envision plate reader (PerkinElmer, Shelton, CT) at Excitation 405nm, Emission 460nm and 530nm. The % activity was determined from the ratio of 460nm/530nm. For cell viability readout that measures cytotoxicity, 4 uL /well of CellTiter-Glo reagent was added into the assay plates using Bioraptr FRD. After 30 min incubation at room temperature, the luminescence intensity in the assay plates was measured using a ViewLux (PerkinElmer, Shelton, CT) plate reader.
# On the % scale 0 is the no-effect control and ±100 the full control effect; potency means the concentration at half of the fitted maximal effect.
Structure (SMILES),Potency,"viability change, negative = cytotoxic"
O=C(Oc1ccccc1)c1ccccc1,inactive,
CO[Si](CCCNc1ccccc1)(OC)OC,,-2.83% (inactive)
CC(=O)CC(=O)Nc1ccc2[nH]c(=O)[nH]c2c1,,4.01% (inactive)
C=CC(C)=CCC=C(C)C,,0.894% (inactive)
CCOC(=O)c1c(C)n(C)c2ccc(O)cc12,,0.187% [at 42.5 µM] (inactive)
CCOC(OCC)OCC,,-5.91% (inactive)
O=C(O)C(S)C(S)C(=O)O (stereo not given),,-4.64% [at 42.5 µM] (inactive)
c1ccc(B(c2ccccc2)c2ccccc2)cc1,,-7.27% (inactive)
CCC(C)C(=O)OC (stereo not given),,-7.46% (inactive)
CCCCOc1cc(C(=O)OCCN(CC)CC)ccc1N,,-0.808% [at 42.5 µM] (inactive)
O=S1(=O)N=C(O)c2ccccc21,,6.89% [at 42.5 µM] (inactive)
CC1CCC2CC1C2(C)C (stereo not given),inactive,
O=c1[nH]cnc2c1ncn2[C@@H]1O[C@H](CO)[C@@H](O)[C@H]1O,,8.88% [at 42.5 µM] (inactive)
Cc1ccccc1Br,,-1.04% (inactive)
CC(=O)Oc1ccc(C)cc1,inactive,
CCC(CN)=C(c1ccccc1)c1ccccc1,,-6.61% [at 42.5 µM] (inactive)
OCCN1CCN(CCCN2c3ccccc3Sc3ccc(C(F)(F)F)cc32)CC1,,-1.54% [at 42.5 µM] (inactive)
O=P(O)(O)Oc1ccccc1,,10.9% (inactive)
O=Cc1cccc([N+](=O)[O-])c1,,23.7% (inactive)
CN(C)CC/C=C1\c2ccccc2Sc2ccc(Cl)cc21,,-18.6% [at 42.5 µM] (inactive)

Structure (SMILES),Potency,"viability change, negative = cytotoxic"
COc1ccc(-c2cc(C(F)F)nn2-c2ccc(S(N)(=O)=O)cc2)cc1F,,0.2% [at 42.5 µM] (inactive)
COc1cc(CNC(=O)CCCC/C=C/C(C)C)ccc1O,,0.273% (inactive)
O=C(O)/C=C/c1ccccc1,,-0.69% (inactive)
Cc1cccc(C)c1[N+](=O)[O-],inactive,
CCCOC(C)=O,,-12.2% (inactive)
CCC[C@@H]1C[C@@H](C(=O)N[C@@H]([C@H]2O[C@H](SC)[C@H](O)[C@@H](O)[C@H]2O)[C@@H](C)O)N(C)C1,,1.34% [at 42.5 µM] (inactive)
CCCCCCCCCCN,inactive,
CCOC(=O)[C@H](CCc1ccccc1)N[C@@H](C)C(=O)N1CCC[C@H]1C(=O)O,,1.7% [at 42.5 µM] (inactive)
O=C1OC(O)C(C(Cl)Cl)=C1Cl (stereo not given),,0.318% (inactive)
O=c1[nH]c2ccccc2n1CCCN1CCN(C(c2ccccc2)c2ccccc2)CC1,,-1.01% [at 42.5 µM] (inactive)
O=C1CCC(C2CCCCC2)CC1,,0.429% (inactive)
Cc1ccccc1S,,-2.85% [at 42.5 µM] (inactive)
CCCCCCOC(=O)NC(=N)c1ccc(NCc2nc3cc(C(=O)N(CCC(=O)OCC)c4ccccn4)ccc3n2C)cc1,26.6 µM (active),
CCC1(CO)COCOC1,,3.25% (inactive)
CCCCN(CCCC)CC(O)c1cc(Cl)cc2c1-c1ccc(Cl)cc1/C2=C/c1ccc(Cl)cc1 (stereo not given),,4.07% [at 42.5 µM] (inactive)
CC(C)Nc1ccc(NC(C)C)c2c1C(=O)c1ccccc1C2=O,,-0.25% [at 42.5 µM] (inactive)
C=C(C)CCCC,,-0.361% (inactive)
CC(COC(=O)c1ccccc1)OC(=O)c1ccccc1 (stereo not given),,-3.79% (inactive)
C/C=C/C(=O)C1=C(C)CCCC1(C)C,,-11.8% (inactive)
Cc1ccc(C#N)cc1,,9.55% (inactive)
